Source: PubChem BioAssay (Tox21)
“And” between values parts separate entries of the source, which are not always exact repeats. Identical values can stand only once. Records with an inconclusive call do not appear. Entries that show only a call come without a potency. A structure can be active in one record and inactive in another. The source made the active and inactive calls. Unless noted, the call rests on the fitted dose curve; in most records, active means well fitted curve in the direction sought with a large enough effect in the repeat runs; inconclusive means weak or mixed curves; inactive means no such curve, though single readings can be large; an effect the other way counts as inactive or inconclusive.

What was measured:
[1] = qHTS assay to identify small molecule agonists of the RXR signaling pathway - cell viability counter screen (AID 1159529);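 further: HEK 293T cells carrying an RXR-alpha UAS beta-lactamase reporter; nearly all actives have a fitted effect of over 50% in size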
Procedure, shortened: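 Tox21 10K compounds were tested for cytotoxicity against GeneBLAzer RXR-alpha HEK 293T cells grown in 2% charcoal-stripped FBS. Exposure lasted 16 hr at 37 C, 5% CO2; viability read by CellTiter-Glo luminescence.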

[2] = qHTS assay to identify small molecule antagonists of the retinoid acid receptor (RAR) signaling pathway - cell viability counter screen (AID 1159551); further: nearly all actives have a fitted effect of over 35% in size
Procedure, shortened: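 Cytotoxicity counter screen: ATP content quantified by CellTiter-Glo luminescence in C3RL4 cells treated 6 hr at 37 C with compound and retinol (1 uM final). Cells plated at 1,000/well and cultured overnight before dosing.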

[3] = qHTS assay to identify small molecule antagonists of the retinoic acid receptor (RAR) signaling pathway (AID 1159552; further: nearly all actives have a fitted effect of over 50% in size)
Procedure, shortened: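 Overnight-plated C3RL4 reporter cells get compound, then retinol to 1 uM final; plates sit 6 hr at 37 C, 5% CO2. A luciferase reagent is added and light output recorded after 30 min at room temperature.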

[4] = qHTS assay to identify small molecule agonists of the retinoic acid receptor (RAR) signaling pathway (AID 1159553); settings: C3RL4 RARE luciferase reporter, agonist, 6 h; activation: at 73.3 µM (top of the series) unless noted; further: potency means the concentration at half of the fitted maximal effect
Procedure, shortened: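 Luminescence was measured 30 min after luciferase reagent addition at room temperature. Before that, C3RL4 reporter cells (1,000 per well, plated overnight) were treated with compound for 6 hr at 37 C and 5% CO2.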

[5] = qHTS assay to identify small molecule antagonists of the estrogen related receptor (ERR) signaling pathway from Tox21 library - cell viability counter screen (AID 1224834); further: nearly all actives have a fitted effect of over 30% in size
Procedure, shortened: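 CellTiter-Fluor fluorescence, read after 30 min at 37 C, measures viability of ERR cells. Cells plated at 2,000/well and incubated 6 h before pin-tool compound addition, then exposed 17.5 hours at 37 C.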

[6] = target: Luciferin 4-monooxygenase (Photinus pyralis) (UniProt P08659); assay: qHTS assay to identify small molecule inhibitors of firefly luciferase (AID 1224835); further: nearly all actives have a fitted effect of over 25% in size; further: potency means the concentration at half of the fitted maximal effect
Luciferin 4-monooxygenase (Photinus pyralis), sequence (P08659 whole entry, looked up): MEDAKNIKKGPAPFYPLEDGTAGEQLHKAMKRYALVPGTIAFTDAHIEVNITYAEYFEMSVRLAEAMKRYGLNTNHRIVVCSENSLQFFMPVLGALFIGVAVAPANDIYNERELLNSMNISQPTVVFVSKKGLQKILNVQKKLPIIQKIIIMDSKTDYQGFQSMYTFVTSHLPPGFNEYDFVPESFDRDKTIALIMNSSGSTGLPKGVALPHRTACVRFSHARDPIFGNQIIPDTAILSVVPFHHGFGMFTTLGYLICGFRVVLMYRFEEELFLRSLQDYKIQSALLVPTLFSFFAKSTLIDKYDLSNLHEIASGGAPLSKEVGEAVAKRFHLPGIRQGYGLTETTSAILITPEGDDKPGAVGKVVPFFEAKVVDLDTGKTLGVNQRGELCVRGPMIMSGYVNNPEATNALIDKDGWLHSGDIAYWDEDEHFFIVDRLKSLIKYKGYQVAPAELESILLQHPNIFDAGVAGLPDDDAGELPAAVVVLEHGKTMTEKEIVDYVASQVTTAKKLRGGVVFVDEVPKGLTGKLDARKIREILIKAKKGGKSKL
Procedure, shortened: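 Quantitative HTS format; KM concentrations of both substrates. Purified P. pyralis FLuc activity quantified from luminescence images.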

[7] = qHTS assay to identify small molecule agonists of the constitutive androstane receptor (CAR) signaling pathway - cell viability counter screen (AID 1224836); further: nearly all actives have a fitted effect of over 45% in size
Procedure, shortened: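 Fluorescence from CellTiter-Fluor indicates live cells after 23 h exposure. The human hepatoma line expresses hCAR and a CYP2B6-2.2kb reporter. Incubation medium contains 0.75 uM PK11195 (final).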

[8] = qHTS assay to identify small molecule antagonists of the constitutive androstane receptor (CAR) signaling pathway - cell viability counter screen (AID 1224837); further: nearly all actives have a fitted effect of over 45% in size
Procedure, shortened: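 Cytotoxicity counter-screen: CellTiter-Fluor fluorescence after 23 h compound exposure (15-point qHTS) in double-stable HepG2-CYP2B6-hCAR cells, with 50 nM CITCO added.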

[9] = target: Nuclear receptor subfamily 1 group I member 3 (Homo sapiens) (UniProt Q14994); assay: qHTS assay to identify small molecule antagonists of the constitutive androstane receptor (CAR) signaling pathway (AID 1224838);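 further: HepG2 cells stably expressing hCAR with CYP2B6 luciferase reporter stimulated by CITCO; nearly all actives have a fitted effect of over 40% in size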
Nuclear receptor subfamily 1 group I member 3 (Homo sapiens), sequence (Q14994 whole entry, looked up): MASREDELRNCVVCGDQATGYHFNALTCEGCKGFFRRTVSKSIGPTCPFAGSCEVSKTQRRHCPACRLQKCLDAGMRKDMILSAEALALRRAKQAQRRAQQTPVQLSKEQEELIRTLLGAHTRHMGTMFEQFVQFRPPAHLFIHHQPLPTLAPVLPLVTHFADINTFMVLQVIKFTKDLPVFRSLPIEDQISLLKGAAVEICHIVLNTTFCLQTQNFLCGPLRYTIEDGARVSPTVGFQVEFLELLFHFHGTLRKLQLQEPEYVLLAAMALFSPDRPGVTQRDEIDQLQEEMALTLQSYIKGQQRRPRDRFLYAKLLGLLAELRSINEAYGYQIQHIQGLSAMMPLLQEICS
Procedure, shortened: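 Antagonism measured as luciferase signal (ONE-Glo, 30 min, room temperature) in CAR-stimulated cells: HepG2-CYP2B6-hCAR double-stable line exposed 24 hr at 37 C to compound in a 15-point series plus 50 nM CITCO.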

[10] = target: Nuclear receptor subfamily 1 group I member 3 (Homo sapiens) (UniProt Q14994); assay: qHTS assay to identify small molecule agonists of the constitutive androstane receptor (CAR) signaling pathway (AID 1224839); further: nearly all actives have a fitted effect of over 15% in size; further: potency means the concentration at half of the fitted maximal effect;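 on activation: HepG2 cells stably carrying human CAR and a CYP2B6 luciferase reporter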
Procedure, shortened: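 Stable hCAR/CYP2B6-2.2kb HepG2 line in DMEM with 10% FBS; compounds (15 concentrations) and 0.75 uM PK11195 final, 24 h at 37 C/5% CO2, then ONE-Glo luminescence after 30 min.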

[11] = qHTS assay to identify small molecule antagonists of the estrogen related receptor signaling pathway with the pleiotropic PPARgamma coactivator (PGC) from Tox21 10K library - cell viability counter screen (AID 1224840; active means well fitted cell-killing curve with a large enough effect in the repeat runs, not every such curve was filed as active; further: nearly all actives have a fitted effect of over 40% in size)
Procedure, shortened: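 Counter-screen for cytotoxicity: after 17.5 h compound exposure at 37 C, CellTiter-Fluor reagent added to PGC/ERR cells for 30 min and fluorescence read. Cells were seeded at 2,000 per well 6 h before dosing.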

[12] = qHTS assay to identify small molecule antagonists of the estrogen related receptor (ERR) signaling pathway - cell viability counter screen (AID 1224818);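 further: viability measured after 17.5 h of compound exposure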
Procedure, shortened: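 Cytotoxicity counter screen: fluorescence from CellTiter-Fluor, added after 17.5 h compound exposure at 37 C and read 30 min later. ERR cell line seeded at 2,000 cells/well, preincubated 6 h before dosing.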

[13] = qHTS assay to identify small molecule antagonists of the estrogen related receptor (ERR) signaling pathway (AID 1224819;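 further: luminescence from an ERR-driven luciferase reporter measured with One-Glo reagent; nearly all actives have a fitted effect of over 50% in size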)
Procedure, shortened: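 LOPAC library screened for antagonism as reduced One-Glo luminescence in ERR reporter cells (2,000/well). Compounds were added after 6 h pre-incubation and left 18 h at 37C; reading followed a 30 min room-temperature reagent step.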

[14] = qHTS assay to identify small molecule agonists of the estrogen related receptor (ERR) signaling pathway (AID 1224820)
Procedure, shortened: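 An ERR cell line provided by NTP was seeded at 2,000 cells per well and allowed to settle for 6 h before compounds in DMSO were added. After 18 h at 37 C, luciferase activity was measured by One-Glo luminescence.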

[15] = qHTS assay to identify small molecule antagonists of the estrogen related receptor signaling pathway with the pleiotropic PPARgamma coactivator (PGC) cell viability counter screen (AID 1224822)
Procedure, shortened: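 Viability counter-screen read by fluorescence intensity after 30 min with CellTiter-Fluor at 37 C; PGC/ERR reporter cells were exposed to compounds for 17.5 h at 37 C following a 6 h preincubation.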

[16] = target: Thyrotropin receptor (Homo sapiens) (UniProt P16473); assay: qHTS assay to identify small molecule agonists of the thyroid stimulating hormone receptor (TSHR) signaling pathway (AID 1224843; calls by dose curve; further: nearly all actives have a fitted effect of over 45% in size)
Thyrotropin receptor (Homo sapiens), sequence (P16473 whole entry, looked up): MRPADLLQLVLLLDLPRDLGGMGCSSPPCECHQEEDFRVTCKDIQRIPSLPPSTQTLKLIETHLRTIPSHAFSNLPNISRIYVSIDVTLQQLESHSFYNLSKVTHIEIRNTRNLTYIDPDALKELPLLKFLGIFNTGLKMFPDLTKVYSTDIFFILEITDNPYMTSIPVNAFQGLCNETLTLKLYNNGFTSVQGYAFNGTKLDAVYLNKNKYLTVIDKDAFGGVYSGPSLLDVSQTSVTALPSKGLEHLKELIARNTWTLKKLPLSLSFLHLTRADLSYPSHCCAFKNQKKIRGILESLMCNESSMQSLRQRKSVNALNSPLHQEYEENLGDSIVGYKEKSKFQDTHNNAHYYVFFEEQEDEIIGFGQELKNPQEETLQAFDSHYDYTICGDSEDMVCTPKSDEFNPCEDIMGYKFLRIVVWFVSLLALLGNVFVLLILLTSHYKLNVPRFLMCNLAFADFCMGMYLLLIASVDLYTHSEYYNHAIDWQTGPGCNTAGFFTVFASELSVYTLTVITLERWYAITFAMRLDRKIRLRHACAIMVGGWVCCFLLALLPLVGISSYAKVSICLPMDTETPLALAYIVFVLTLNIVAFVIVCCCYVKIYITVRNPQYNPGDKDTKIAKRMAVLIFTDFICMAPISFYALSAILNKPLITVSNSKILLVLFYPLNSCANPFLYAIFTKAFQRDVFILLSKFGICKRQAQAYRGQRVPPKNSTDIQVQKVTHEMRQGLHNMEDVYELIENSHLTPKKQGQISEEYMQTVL
Procedure, shortened: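 Compounds are titrated over 15 concentrations, in triplicate, onto TSHR-HEK293 cells seeded at 800/well. Plates sit 30 min at room temperature before cAMP-d2 and anti-cAMP cryptate are added; signal is read after a further hour.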

[17] = qHTS assay to identify small molecule agonists of the estrogen related receptor signaling pathway with the pleiotropic PPARgamma coactivator (PGC) from Tox21 10K library (AID 1224842); further: nearly all actives have a fitted effect of over 15% in size
Procedure, shortened: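 PGC/ERR reporter cells (NTP line) were seeded 2,000 per well, rested 6 h at 37 C/5% CO2, then pin-dosed with compounds in DMSO for 18 h at 37 C; luciferase read by One-Glo luminescence after 30 min at room temperature.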

[18] = test system: estrogen-related receptor alpha (ERRalpha) with PGC-1alpha coactivator, human; assay: qHTS assay to identify small molecule antagonists of the estrogen related receptor signaling pathway with the pleiotropic PPARgamma coactivator (PGC) (AID 1224821; calls by dose curve;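 further: lower luminescence signal means antagonism of PGC/ERR signalling; nearly all actives have a fitted effect of over 50% in size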)
Procedure, shortened: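 A PGC/ERR cell line supplied by NTP is seeded, allowed 6 h at 37 C, and treated with test compounds in DMSO for 18 h. Signal is then measured as luciferase luminescence using One-Glo.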

Row | SMILES | Potency [1] | Potency [2] | Potency [3] | Potency [4] | Potency [5] | Potency [6] | Potency [7] | Potency [8] | Potency [9] | Potency [10] | Potency [11] | outcome [12] | Potency [13] | outcome [14] | Potency [15] | Potency [16] | activity change, negative = cytotoxicity [1] | activity change, negative = inhibition [6] | Potency [17] | Potency [18]
1 | O=C1CCCCCCCCCCC1 | inactive | inactive | inactive | inactive | inactive | inactive | inactive | inactive | inactive | inactive | inactive |  |  |  |  |  |  |  |  | 
2 | CCCCCCC(=O)O | inactive | inactive | inactive | inactive | inactive | inactive | inactive | inactive | inactive | inactive | inactive |  |  |  |  |  |  |  |  | 
3 | O=c1n(CCCN2CCN(c3cccc(Cl)c3)CC2)nc2ccccn12 | inactive | inactive | inactive | inactive |  |  | inactive | inactive | inactive | inactive | inactive | inactive | inactive | inactive | inactive |  |  |  |  | 
4 | CC(=O)C(C)C | inactive | inactive | inactive | inactive | inactive | inactive | inactive | inactive |  |  | inactive |  |  |  |  |  |  |  |  | 
5 | OB(O)O | inactive | inactive | inactive | inactive | inactive | inactive | inactive | inactive | inactive | inactive | inactive |  |  |  |  | inactive |  |  |  | 
6 | OCC(CO)(CO)CO | inactive | inactive | inactive | inactive | inactive | inactive | inactive | inactive | inactive | inactive | inactive |  |  |  |  |  |  |  |  | 
7 | COC(=O)CCCCC(=O)OC | inactive | inactive | inactive | inactive | inactive | inactive | inactive | inactive |  |  | inactive |  |  |  |  |  |  |  |  | 
8 | CCCCC(=O)O | inactive | inactive | inactive | inactive | inactive | inactive | inactive | inactive | inactive | inactive | inactive |  |  |  |  | inactive |  |  |  | 
9 | CCCCCCCCCCCC(=O)N(C)CC(=O)O |  | inactive | inactive | inactive | inactive | 77.2 µM (active) | inactive | inactive |  |  | inactive |  |  |  |  | inactive | 3.37% [at 6.97 µM] (inactive) | 1.62% [at 10.5 µM] (inactive) |  | 
10 | COc1cc(NC(=O)CC(C)=O)c(OC)cc1Cl | inactive | inactive | inactive | inactive | inactive | inactive | inactive | inactive | inactive | 61.4 µM (active) and 61.1 µM (active) | inactive |  |  |  |  | inactive |  |  | inactive | 
11 | O=[N+]([O-])c1ccccc1C(F)(F)F | inactive | inactive | inactive | inactive | inactive | inactive | inactive | inactive | inactive | inactive | inactive |  |  |  |  | inactive |  |  |  | 
12 | CCCOC(=O)NCCCN(C)C | inactive | inactive | inactive | inactive | inactive | inactive | inactive | inactive | inactive | inactive | inactive |  |  |  |  |  |  |  |  | 
13 | OCC(O)CS (stereo not given) | inactive | inactive | inactive | inactive | inactive | inactive | inactive | inactive | inactive | inactive | inactive |  |  |  |  |  |  |  |  | 
14 | CC(=O)OCCC(C)C | inactive | inactive | inactive | inactive | inactive | inactive | inactive | inactive | inactive | inactive | inactive |  |  |  |  |  |  |  |  | 
15 | CCCCCCCCC(=O)O | inactive | inactive | inactive | inactive | inactive | inactive | inactive | inactive | inactive | inactive | inactive |  |  |  |  | inactive |  |  |  | 
16 | CC(COCC(C)OC(=O)c1ccccc1)OC(=O)c1ccccc1 (stereo not given) | inactive | inactive | inactive | inactive | inactive | inactive | inactive | inactive | inactive | inactive | inactive |  |  |  |  |  |  |  |  | 
17 | COCN(COC)c1nc(N(COC)COC)nc(N(COC)COC)n1 | inactive | inactive | inactive | inactive | inactive | inactive | inactive | inactive | inactive | inactive | inactive |  |  |  |  |  |  |  |  | 
18 | O=C1OC(=O)c2c(Cl)c(Cl)c(Cl)c(Cl)c21 | inactive | inactive | inactive | inactive | inactive | inactive | inactive | inactive | inactive | inactive | inactive |  |  |  |  | inactive |  |  | inactive | 
19 | Nc1nc(N)c2nc(-c3ccccc3)c(N)nc2n1 | inactive | inactive | inactive | 17.4 µM (active) and inactive | inactive | 40.4 µM (active) and 39.9 µM (active) | inactive | inactive | inactive | inactive | inactive | inactive |  | inactive | inactive | inactive |  |  |  | inactive
20 | CN1Cc2c(N)cccc2C(c2ccccc2)C1 (stereo not given) | inactive | inactive | inactive | inactive | inactive | inactive | inactive | inactive | inactive | inactive | inactive | inactive |  |  | inactive | inactive |  |  |  | 
21 | CC/C=C(\C(=O)N[C@@H]1C(=O)N2C(C(=O)OCOC(=O)C(C)(C)C)=C(COC(N)=O)CS[C@H]12)c1csc(N)n1 | inactive | inactive | inactive | inactive | inactive | inactive | inactive | inactive | inactive | inactive | inactive |  |  |  |  |  |  |  |  | 
